In PubChem BioAssay:
Values without a mark were called inactive. Activity calls are given as the source filed them. Rule as the data show it, unless noted: active = inhibition above about 30%; inactive = the rest. Square brackets hold non-standard residues; d marks the D form. Peptide text beside a SMILES is read from it. NMeY = CN[C@@H](Cc1ccc(O)cc1)C(=O)O; NMeF = CN[C@@H](Cc1ccccc1)C(=O)O; 2Abz = Nc1ccccc1C(=O)O

Columns and labels:
[1] = target: Nuclear receptor coactivator 3 (Homo sapiens) (UniProt Q9Y6Q9); assay: SRC3 coactivator transcriptional activity inhibitors, confirmation, cell-based, luminescence, quadruplicate (AID 588792;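 active = mean inhibition over 43.08%, the solvent-only control mean plus 3 SD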;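 also: 0% = DMSO treated cells and 100% = gossypol at 36 µM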); conditions: HEK293 GAL4-SRC3 luciferase reporter, at 3.6 µM, active compounds read high
[2] = tested on: transactivating tegument protein VP16 (Human herpesvirus 1), Gal4-VP16 luciferase reporter; assay: VP16 transactivation inhibitors, counter-screen for SRC3 inhibitor project, cell-based, luminescence, high throughput (AID 588794); conditions: mammalian cells, VP16-driven luciferase reporter luminescence; at 3.6 µM; active compounds read high

Sequence of Nuclear receptor coactivator 3 (Homo sapiens) (Q9Y6Q9 whole entry, looked up, the tested form may be a part): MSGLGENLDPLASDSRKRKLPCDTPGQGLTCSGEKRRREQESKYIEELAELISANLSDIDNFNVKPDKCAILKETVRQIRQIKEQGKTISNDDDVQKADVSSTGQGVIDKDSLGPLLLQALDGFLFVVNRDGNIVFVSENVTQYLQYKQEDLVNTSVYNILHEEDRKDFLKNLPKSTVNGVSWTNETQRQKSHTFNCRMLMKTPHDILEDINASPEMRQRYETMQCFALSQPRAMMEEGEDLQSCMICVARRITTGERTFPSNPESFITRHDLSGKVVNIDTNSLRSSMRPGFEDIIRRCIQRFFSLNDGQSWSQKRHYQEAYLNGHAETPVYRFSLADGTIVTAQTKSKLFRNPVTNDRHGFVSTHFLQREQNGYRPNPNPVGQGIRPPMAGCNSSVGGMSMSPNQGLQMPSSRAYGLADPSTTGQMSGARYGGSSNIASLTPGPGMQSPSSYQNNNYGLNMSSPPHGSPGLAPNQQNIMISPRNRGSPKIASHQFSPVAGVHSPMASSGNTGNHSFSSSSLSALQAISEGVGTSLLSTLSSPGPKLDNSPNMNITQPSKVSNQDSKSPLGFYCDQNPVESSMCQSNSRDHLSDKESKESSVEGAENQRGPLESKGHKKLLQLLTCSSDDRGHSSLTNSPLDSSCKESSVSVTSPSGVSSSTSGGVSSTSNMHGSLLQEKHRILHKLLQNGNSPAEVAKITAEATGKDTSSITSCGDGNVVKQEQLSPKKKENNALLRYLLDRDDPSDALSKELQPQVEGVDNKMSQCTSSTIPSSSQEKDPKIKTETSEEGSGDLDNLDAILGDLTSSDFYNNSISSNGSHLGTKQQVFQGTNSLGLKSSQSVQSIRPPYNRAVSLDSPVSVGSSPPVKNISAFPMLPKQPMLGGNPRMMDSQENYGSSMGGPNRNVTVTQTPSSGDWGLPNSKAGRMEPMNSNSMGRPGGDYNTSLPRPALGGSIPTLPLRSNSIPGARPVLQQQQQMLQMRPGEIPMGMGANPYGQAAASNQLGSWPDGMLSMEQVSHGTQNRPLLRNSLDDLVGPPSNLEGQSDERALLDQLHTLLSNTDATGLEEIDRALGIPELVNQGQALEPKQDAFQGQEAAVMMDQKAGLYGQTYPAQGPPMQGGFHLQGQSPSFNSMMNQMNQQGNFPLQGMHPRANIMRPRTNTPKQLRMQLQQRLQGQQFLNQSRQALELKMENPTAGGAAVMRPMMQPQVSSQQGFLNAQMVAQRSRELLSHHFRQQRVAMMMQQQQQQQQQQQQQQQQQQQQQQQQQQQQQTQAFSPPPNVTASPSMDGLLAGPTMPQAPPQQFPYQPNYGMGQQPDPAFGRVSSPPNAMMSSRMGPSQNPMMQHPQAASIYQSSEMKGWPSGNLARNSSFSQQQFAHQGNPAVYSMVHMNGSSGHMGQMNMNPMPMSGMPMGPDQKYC

| Structure (SMILES) | inhibition [1] | inhibition [2] |
| --- | --- | --- |
| CC(=O)c1cccc(NC(=O)c2cc(S(=O)(=O)N3CCOCC3)cs2)c1 | 2.71% | 1.82% |
| COc1ccccc1NS(=O)(=O)c1cc(NC(=O)c2ccc(Cl)nc2)ccc1Cl | 9.43% | 30.7% (active) |
| COc1ccccc1OCC(=O)NNC(=O)C1CCN(c2ncnc3sc(C)c(C)c23)CC1 | 3.67% | 0.76% |
| Cc1ccc(NC2=C/C(=N/S(=O)(=O)c3cccs3)c3ccccc3C2=O)cc1 | 85% (active) | 82% (active) |
| COC(=O)c1ccc2c(c1)C(C)(C)C(/C=C/c1ccccc1O)=[N+]2C | 58.6% (active) | 43.5% (active) |
| COc1ccc(/C=C(\C#N)C(=O)OCC(=O)N(C)C2CCS(=O)(=O)C2)cc1 (configuration not stated) | -1.8% | -11% |
| CCCCCn1c(=O)[nH]c2cc(C(=O)N3CCN(c4ccc(C(C)=O)cc4)CC3)ccc2c1=O | 0.25% | 21.7% |
| COc1ccccc1N1CCN(C(=O)C2CCCN(S(=O)(=O)c3ccc4c(c3)CCCN4C(C)=O)C2)CC1 (configuration not stated) | -12.2% | 8.25% |
| COc1cc2c(ccc3cc(OC)c(OC)c(O)c32)cc1O | 56.5% (active) | -4.29% |
| CCCc1nn(C)c(C(=O)Nc2cccc(Cl)c2)c1Cl | 15% | 0.8% |
| c1ccc(Oc2cccc(Oc3ccccc3)n2)cc1 | 5.37% | 1.72% |
| O=C(Nc1cc(C(=O)N2CCCC2)ccc1N1CCCC1)c1ccccc1F | 27.3% | 13.1% |
| Cn1nc(C(F)(F)F)c(-c2ccccc2)c1NC(=O)c1cccnc1 | 18.6% | 11.4% |
| Cc1ccc2occ(/C=N/NC(=O)c3ccccc3Br)c(=O)c2c1 | 40.7% | 28.5% |
| CCCCC(=O)NC(=S)Nc1cccc(Cl)c1N1CCCCC1 | 1.21% | -6.23% |
| Cc1nc(Nc2nc(CSc3nc4ccccc4[nH]3)cc(=O)[nH]2)nc2ccccc12 | -5.42% | 3.35% |
| NC(=S)NNc1ccc(Cl)c(Cl)c1 | 12.7% | -0.23% |
| C=CCN1CN(S(=O)(=O)c2cccs2)c2nc3ccccc3nc21 | -9.88% | 7.9% |
| O=C(NN=Cc1ccccc1O)c1cccc([N+](=O)[O-])c1 | 52.8% (active) | 51.8% (active) |
| Cc1cc(C)nc(/N=C(\N)Nc2ccccc2-c2ccccc2)n1 | -12% | 13.4% |
| COc1ccc(CN(C)C(=O)c2cccc(NC(=O)CC3SC(N4CCCCC4)=NC3=O)c2)c(OC)c1 (configuration not stated) | 26.9% | 30.3% (active) |
| CCN(CC)CCCNc1nc2cc(OC)c(OC)cc2c2nc(-c3cccnc3)nn12 | -30.7% | 39.4% (active) |
| Cc1nc(NCc2ccccn2)c2ccccc2n1 | -6.68% | 13.9% |
| COc1ccc(C(=O)NN(C)c2nc(C(F)(F)F)nc3ccccc23)cc1 | 51.1% (active) | 35.3% (active) |

| Structure (SMILES) | inhibition [1] | inhibition [2] |
| --- | --- | --- |
| COc1c(Cl)cc(Cl)cc1/C=C/C(=O)c1ccc(NC(=O)c2cccs2)cc1 | 48.7% (active) | 26.6% |
| CCOc1ccc(-c2cc(C)n3nc(C(N)=O)cc3n2)cc1 | 32.9% | 23.3% |
| COc1cccc(C(=O)Oc2c(Br)cc(Br)cc2/C=N/NC(=O)c2cc(C)[nH]n2)c1 | 18.3% | 18.3% |
| O=C(Nc1sc2c(c1C(=O)O)CCCC2)c1ccc(Cl)cc1 | 30.9% | 50.5% (active) |
| Cc1ccc2[nH]c(C(=O)N/N=C/c3ccccc3O)c(C)c2c1 | 65.9% (active) | 67.7% (active) |
| CCOc1ccc(N(CC)C(=O)Cc2c(C(=O)O)n(C)c3ccccc23)cc1 | -8.28% | 7.58% |
| Cc1ccc(S(=O)(=O)CCC(=O)N2CCN(c3ccc(Cl)cc3)CC2)cc1 | -1.83% | 2.47% |
| COC(=O)c1ccc(S(=O)(=O)NCc2ccc(S(N)(=O)=O)cc2)o1 | -5.84% | -6.55% |
| O=C(Nc1nc(-c2ccc3c(c2)OCCO3)cs1)c1ccc(S(=O)(=O)N2CCCCC2)cc1 | -0.44% | 32.6% (active) |
| CC(C)OP(=O)(OC(C)C)/C(C=O)=N\Nc1ccc([N+](=O)[O-])cc1 | 7.9% | 2.13% |
| CCCn1c(C)cc(C(=O)COc2ccc(C)nc2[N+](=O)[O-])c1C | 11.3% | 6.56% |
| O=c1[nH]oc2cc(Cl)ccc12 | 3.14% | -1.43% |
| CCC1C(=O)NCCN1C(=O)c1ccc2nc(Cc3ccc(OC)cc3)oc2c1 (configuration not stated) | -2.02% | -0.9% |
| Nc1cccc2c1C(=O)N(C(=O)c1cccc(S(=O)(=O)N3CCCCCC3)c1)C2=O | 1.95% | -5.22% |
| Cc1cc(C(=O)N2CCN(c3ccccn3)CC2)no1 | 4.36% | -9.5% |
| Cc1cccc(C2(c3cccc(C)c3)CC2C(=O)Nc2ccc([N+](=O)[O-])cc2O)c1 (configuration not stated) | 7.2% | 8.99% |
| COc1ccccc1NC(=O)Nc1nnc(Cc2ccccc2F)s1 | 5.82% | 20.4% |
| Cc1ccc(C(=O)N(Cc2cccs2)C2CCS(=O)(=O)C2)cc1 (configuration not stated) | -5.57% | 0.26% |
| O=C(Nc1nc(-c2ccccn2)cs1)c1ccc(F)c(S(=O)(=O)N2CCOCC2)c1 | 28% | 33.5% (active) |
| Cn1nc(C(F)(F)F)c(-c2ccc(Br)cc2)c1NC(=O)c1ccco1 | 7.4% | -1.15% |
| c1ccc2c(c1)Nc1ccncc1S2 | 31.2% | 16.4% |
| O=C1N(c2cccc(Cl)c2)C(c2ccc(Cl)cc2)N2CCCN12 (configuration not stated) | 3.22% | -0.24% |
| COc1ccc(N2CCN(c3nc(NCCc4ccc(OC)c(OC)c4)nc(OC)n3)CC2)cc1 | 6.14% | 1.14% |
| c1ccc2c(c1)OCC(CNc1ncnc3sccc13)O2 (configuration not stated) | 1.57% | 37.9% (active) |

| Structure (SMILES) | inhibition [1] | inhibition [2] |
| --- | --- | --- |
| CN1C(=O)C2(C(C#N)=C(N)N(c3cc(Cl)cc(Cl)c3)C3=C2C(=O)CCC3)c2ccccc21 (configuration not stated) | 30.9% | 27.9% |
| CCc1ccc(N2CC(C(=O)N/N=C/c3cc([N+](=O)[O-])ccc3O)CC2=O)cc1 (configuration not stated) | -9% | 9.04% |
| Cc1ccc(-c2c[n+]3c(n2-c2ccccc2)SCC3)cc1 | 8.17% | 24.7% |
| NC(=O)c1sc2nc3c(c(-c4ccco4)c2c1N)CCCC3 | 59.8% (active) | 32.4% (active) |
| COc1ccc(CCNC(=O)COC(=O)Cc2cccc3ccccc23)cc1 | -2.4% | -9.98% |
| Cc1ccccc1NC1=NCC(c2ccc([N+](=O)[O-])cc2)S1 (configuration not stated) | 18% | -2.52% |
| CC(C)C[C@@H]1NC(=O)[C@H](Cc2ccccc2)N(C)C(=O)[C@H](C)NC(=O)c2ccccc2NC(=O)[C@H](Cc2ccc(O)cc2)N(C)C1=O (cyclo([2Abz]A[NMeF]L[NMeY])) | 18.1% | 17.5% |
| COc1ccc(C(C(=O)NC2CCCCC2)N(C(=O)CCl)c2ccc(Cl)cc2)cc1 (configuration not stated) | 54.1% (active) | 24.8% |
| O=C1c2ccc3c4c(ccc(c24)C(=O)N1c1cccc(O)c1)C(=O)N(c1cccc(O)c1)C3=O | 30.3% | 31% (active) |
| CCc1cccc(CC)c1NC(=O)CSc1nc2ccc(N3C(=O)C4C(C3=O)[C@H]3C=C[C@@H]4C3)cc2s1 (some centres not stated) | 1.87% | 10.2% |
| O=C(NCc1cccs1)C1CCN(S(=O)(=O)c2ccccc2F)CC1 | 0.65% | -0.48% |
| c1ccc(CN2CCN(c3ncnc4c3[nH]c3ccccc34)CC2)cc1 | 8.1% | 29.9% (active) |
| COc1ccc2c(c1)N(C)/C(=C/c1cccc[n+]1C)S2 | -6.44% | 37.5% (active) |
| O=C(/C=C/c1ccc([N+](=O)[O-])cc1)c1ccccc(=O)c1O | 33% | 37.5% (active) |
| COc1ccc2c(O)c(-c3c(C)cc(C)cc3C)c(=O)[nH]c2c1 | -14.3% | -6.8% |
| N#C/C(C(N)=O)=C1/CCc2ccccc2N1 | 21.2% | -2.45% |
| COc1ccccc1N1CCN(C(=O)CSc2nnc3n2C(C)(C)Cc2ccccc2-3)CC1 | -10.1% | 27.2% |
| COc1ccc(N2CC(C(=O)N/N=C/c3ccccc3)CC2=O)cc1 (configuration not stated) | 5.28% | -0.56% |
| CCN(C(=O)c1cnc(OC)cc1C(F)(F)F)c1ccc(Cl)cc1 | 9.44% | 4.62% |
| COc1ccc(CCNC(=O)C(C)n2nc(C)c3c(C)n(-c4ccc(C)cc4)nc3c2=O)c(OC)c1 (configuration not stated) | 7.11% | 30.4% (active) |
| CCOC(=O)CN(C(=O)COc1nc(C)cc(C)c1C#N)c1ccc(Cl)cc1 | 4.25% | 1.1% |
| CC1=[N+]([O-])C(C)(C)CC(C)(C)c2ccccc21 | 3.29% | 6.25% |
| O=C(N/N=C/c1cc(Br)ccc1O)c1cccc(N2CCCC2=O)c1 | 1.45% | 30.7% (active) |
